Test systems include SK-MEL-2 melanoma; EKVX NSCLC; SN12C renal; UO-31 renal; TK-10 renal; ACHN renal; CAKI-1 renal; A498 renal; CCRF-CEM leukemia; MOLT-4 leukemia; SR leukemia; RPMI-8226 leukemia; OVCAR-8 ovarian; OVCAR-5 ovarian; OVCAR-4 ovarian; SK-OV-3 ovarian; IGROV1 ovarian; OVCAR-3 ovarian; HS 578T breast; NCI/ADR-RES ovarian.
Test in all cases: NCI-60 one-dose screen, 48 h (100 = growth as untreated, 0 = no growth, -100 = all killed)
What all share (details): 10 µM unless noted

About 83,000 compounds went through this panel and 20% of them were active in at least one assay; those are over-represented in the sample as a whole.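 A percent growth of 40 corresponds to 60% growth inhibition; 0 means no net growth; -100 means all cells died. Active threshold: below 10.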 Unmarked numbers belong to inactive results. Calls of active or inactive are those of the source.

With `C/C(=N\Nc1ccc(S(N)(=O)=O)cc1)c1cnn(-c2cc(=O)[nH]c3ccc(Br)cc23)c1C`, the growth in the test with SK-MEL-2 melanoma was 20%; with EKVX NSCLC, 72.1%; with SN12C renal, 61.2%; with UO-31 renal it was 54.8%; in the test on TK-10 renal, 146%; in the test on ACHN renal it was 81%. For the same compound, the growth with CAKI-1 renal is 76.7%; with A498 renal, 115%; with CCRF-CEM leukemia, 8.23% (active); in the test on MOLT-4 leukemia, 18.5%; in the test on SR leukemia it was 4.11% (active); in the test with RPMI-8226 leukemia, 74.3%. Moreover, the growth with OVCAR-8 ovarian is 80.5%; with OVCAR-5 ovarian, 81.4%; in the test with OVCAR-4 ovarian, 67.7%; with SK-OV-3 ovarian it was 69.2%; in the test with IGROV1 ovarian, 56.9%; with OVCAR-3 ovarian, 56.2%. For the same compound, the growth in the test on HS 578T breast is 28.4%; in the test with NCI/ADR-RES ovarian it was 90.1%.

In the case of `COC(=O)c1c(C(=O)OC)c2ccc3c4ccccc4ccc3n2c1C(=O)C(C)Br` (stereo not given), the growth with SK-MEL-2 melanoma was 26.9%; with EKVX NSCLC, 86.5%; with SN12C renal it was 35.7%; with UO-31 renal it was 45%; in the test on TK-10 renal, 58.1%; with ACHN renal, 43.9%. Moreover, the growth is 71.3% with CAKI-1 renal; 87.2% in the test on A498 renal; -4.34% (active) in the test on CCRF-CEM leukemia; 0.188% (active) in the test on MOLT-4 leukemia; 3.43% (active) in the test on SR leukemia; 3.26% (active) in the test with RPMI-8226 leukemia. Moreover, the growth in the test on OVCAR-8 ovarian is 15.6%; in the test on OVCAR-5 ovarian, 75.7%; in the test on OVCAR-4 ovarian, 41.4%; with SK-OV-3 ovarian, 81.9%; with IGROV1 ovarian it was 42.2%; in the test on OVCAR-3 ovarian, 16.7%. Further, the figures for the growth in the test with HS 578T breast and in the test with NCI/ADR-RES ovarian were 65.6% and 37.5%, respectively.

For `COc1cc(C2CC(c3ccc(F)cc3)=Nc3c(N)nc(N)nc3N2)ccc1Oc1nc(Nc2ccc(F)cc2)nc(N(C)C)n1` (stereo not given), the growth in the test on SK-MEL-2 melanoma was 19.2%; with EKVX NSCLC, 56.4%; with SN12C renal, 79.7%; in the test on UO-31 renal it was 48%; in the test on TK-10 renal, 88.7%; in the test on ACHN renal it was 51.4%. Also, the growth in the test with CAKI-1 renal is 40.5%; with A498 renal, 74%; in the test with CCRF-CEM leukemia, 44.2%; in the test with MOLT-4 leukemia, 1.16% (active); in the test with SR leukemia, -21.5% (active); in the test on RPMI-8226 leukemia, 15.7%. In addition, the growth with OVCAR-8 ovarian is 63%; in the test with OVCAR-5 ovarian, 100%; with OVCAR-4 ovarian, 23.5%; in the test on SK-OV-3 ovarian it was 86.8%; in the test on IGROV1 ovarian, 51.7%; with OVCAR-3 ovarian it was 71.6%. Also, the growth in the test on HS 578T breast was 56%; in the test on NCI/ADR-RES ovarian, 48.5%.

Regarding `COc1ccc(-c2cc(C(=O)Oc3ccc(C=O)cc3OC)nn2-c2ccc(S(C)(=O)=O)cc2)cc1`, the growth was 110% in the test with SK-MEL-2 melanoma; 98% with EKVX NSCLC; 90.7% in the test with SN12C renal; 78.2% with UO-31 renal; 147% in the test with TK-10 renal; 106% in the test on ACHN renal. Further, the growth was 98.3% in the test with CAKI-1 renal; 126% with A498 renal; 83.6% with CCRF-CEM leukemia; 86.6% in the test on MOLT-4 leukemia; 84.9% with SR leukemia; 70.4% in the test with RPMI-8226 leukemia. In addition, the growth was 103% with OVCAR-8 ovarian; 125% in the test on OVCAR-5 ovarian; 89.7% with OVCAR-4 ovarian; 122% in the test on SK-OV-3 ovarian; 112% with IGROV1 ovarian; 93.4% in the test on OVCAR-3 ovarian. The growth in the test with HS 578T breast is 112%; in the test on NCI/ADR-RES ovarian it was 101%.

As to `COc1cc(/C=C/C(=O)c2cnn(-c3cc(=O)[nH]c4ccc(Cl)cc34)c2C)cc(OC)c1OC`, the growth in the test with SK-MEL-2 melanoma was -80.6% (active); in the test with EKVX NSCLC it was -4.28% (active); with SN12C renal it was 0.0215% (active); in the test on UO-31 renal, -72.6% (active); with TK-10 renal, 0.154% (active); in the test with ACHN renal it was -35.4% (active). The growth in the test with CAKI-1 renal is -68.4% (active); in the test on A498 renal it was -21.5% (active); in the test on CCRF-CEM leukemia it was -16.7% (active); with MOLT-4 leukemia, -10.9% (active); in the test with SR leukemia, -11.6% (active); with RPMI-8226 leukemia, -31.7% (active). The growth in the test on OVCAR-8 ovarian was -0.426% (active); in the test with OVCAR-5 ovarian it was -52.3% (active); in the test with OVCAR-4 ovarian, 17.7%; in the test with SK-OV-3 ovarian it was -6.03% (active); in the test on IGROV1 ovarian, -35.3% (active); in the test with OVCAR-3 ovarian, -61.7% (active). In addition, the growth was 23.9% in the test with HS 578T breast and -20.3% (active) with NCI/ADR-RES ovarian.

`COc1ccc(/C=C/C(=O)c2ccc(S(=O)(=O)NCCNc3nc(N(C)C)nc(N4CCOCC4)n3)cc2)cc1`: the growth in the test on SK-MEL-2 melanoma was 94.9%; in the test with EKVX NSCLC it was 81.1%; with SN12C renal, 91.6%; with UO-31 renal it was 74.5%; with TK-10 renal, 114%; with ACHN renal it was 104%. Moreover, the growth in the test with CAKI-1 renal is 73.2%; in the test with A498 renal it was 89.2%; in the test with CCRF-CEM leukemia, 80%; in the test on MOLT-4 leukemia, 34.7%; in the test with SR leukemia, 13.8%; in the test with RPMI-8226 leukemia, 14%. The growth with OVCAR-8 ovarian was 98.5%; in the test with OVCAR-5 ovarian, 95.4%; in the test with OVCAR-4 ovarian it was 94.1%; in the test on SK-OV-3 ovarian it was 101%; with IGROV1 ovarian, 98.5%; in the test on OVCAR-3 ovarian it was 100%. Besides, the growth in the test with HS 578T breast was 104%; in the test with NCI/ADR-RES ovarian it was 89.7%.

Take `O=C1Nc2cc(-c3ccc(NS(=O)(=O)c4ccc([N+](=O)[O-])cc4)cc3)ccc2/C1=C/c1ccc[nH]1`: the growth was 13.9% with SK-MEL-2 melanoma; 3.18% (active) with EKVX NSCLC; -17.7% (active) in the test with SN12C renal; 34.9% in the test with UO-31 renal; -2.87% (active) in the test with TK-10 renal; -62.5% (active) in the test on ACHN renal. Further, the growth with CAKI-1 renal was -17.4% (active); in the test on A498 renal, -33.6% (active); in the test on CCRF-CEM leukemia, 27.5%; with MOLT-4 leukemia, 15.8%; with SR leukemia it was 12.9%; in the test with RPMI-8226 leukemia, 13.5%. Besides, the growth with OVCAR-8 ovarian was 7.53% (active); in the test with OVCAR-5 ovarian it was 27.5%; in the test on OVCAR-4 ovarian, 6.68% (active); in the test on SK-OV-3 ovarian it was -16.9% (active); with IGROV1 ovarian, 39.2%; in the test on OVCAR-3 ovarian, -29.4% (active). Besides, the growth in the test on HS 578T breast was 41.6%; in the test with NCI/ADR-RES ovarian, 24.4%.

These data come from PubChem BioAssay (NCI).
